SMN2 splice enh – increases expression of the SMN2 splice variant. AID 1458. hit rate 2.8% among 210,000. HEK293 SMN2-luciferase splicing reporter, luminescence, 30-36 h. Potency, µM (highest dose often 46.1 µM), without a hit: at the top dose activity change, positive = activation, usual class: activators; also: % of control where 0% means no effect; nearly all actives have a fitted effect of over 55% in size
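HEK293 cells carry an SMN2 […]–luciferase reporter in which exon 7 inclusion puts luciferase in frame. Cells were plated 10-12 h before compound addition, then incubated 30-36 h at 37C. ONE-Glo luminescence was read; sodium butyrate at 4.5 mM final served as control.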
NPC1 promoter act – NPC1 promoter activation; Huh7 NPC1 promoter luciferase reporter, 24 h; AID 485313; hit rate 2.4% among 320,000; Potency, µM (series often up to 9.22 µM), for inactives: top-dose activation, usual class: activators; also: % of control where 0% means no effect; nearly all actives have a fitted effect of over 60% in size
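Luciferase expression driven by the NPC1 promoter was measured in stably transfected Huh7 cells after a 24 h compound incubation, using a luciferase reagent and a luminescence read.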
ELG1 genotoxic – induces genotoxicity in HEK293T cells with luciferase-tagged ELG1. HEK293T ELG1-luciferase reporter, luminescence, 16 h. Potency, µM (top dose mostly 46 µM), inactives show at the top dose activity change, positive = activation, hits mostly activators. hit rate 1.3% among 330,000; also: % of control where 0% means no effect; nearly all actives have a fitted effect of over 60% in size
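Quantitative HTS format in 1536-well plates. HEK293T ELG1-luciferase reporter cells receive test compound and are incubated 16 hr at 37 °C, 5% CO2; ONE-Glo added, 30 min room temperature, then luminescence read.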
Rab9 promoter act – Rab9 promoter activation; Huh7 Rab9 promoter-luciferase reporter, luminescence, 24 h; Potency, µM (doses to about 9.22 µM), inactives show at the top dose activation, negative = inhibition, hits mostly activators; AID 485297; hit rate 2.8% among 320,000; also: % of control where 0% means no effect; nearly all actives have a fitted effect of over 60% in size
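Luminescence from Amplite-detected luciferase (10 minutes, ambient) reports Rab9 promoter activation. Before that, stable Rab9-luciferase Huh7 cells (1500/well, reduced-serum OP-MEM I plus 10% FBS) were exposed to compound for 24 hours at 37C.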
FLuc counter – counter-screen for miR-21 project: firefly luciferase inhibitors or activators | purified FLuc, Km substrates, luminescence inhibition | Potency, µM (titrated, usually from 57.5 µM), without a hit: at the highest dose activity change, negative = inhibition, most hits filed as inhibitors | hit rate 6.9% among 360,000 | AID 588342;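 also: plate controls were vehicle for no effect and reference inhibitor for full effect; nearly all actives have a fitted effect of over 55% in size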
Target sequence (P08659 whole entry, looked up): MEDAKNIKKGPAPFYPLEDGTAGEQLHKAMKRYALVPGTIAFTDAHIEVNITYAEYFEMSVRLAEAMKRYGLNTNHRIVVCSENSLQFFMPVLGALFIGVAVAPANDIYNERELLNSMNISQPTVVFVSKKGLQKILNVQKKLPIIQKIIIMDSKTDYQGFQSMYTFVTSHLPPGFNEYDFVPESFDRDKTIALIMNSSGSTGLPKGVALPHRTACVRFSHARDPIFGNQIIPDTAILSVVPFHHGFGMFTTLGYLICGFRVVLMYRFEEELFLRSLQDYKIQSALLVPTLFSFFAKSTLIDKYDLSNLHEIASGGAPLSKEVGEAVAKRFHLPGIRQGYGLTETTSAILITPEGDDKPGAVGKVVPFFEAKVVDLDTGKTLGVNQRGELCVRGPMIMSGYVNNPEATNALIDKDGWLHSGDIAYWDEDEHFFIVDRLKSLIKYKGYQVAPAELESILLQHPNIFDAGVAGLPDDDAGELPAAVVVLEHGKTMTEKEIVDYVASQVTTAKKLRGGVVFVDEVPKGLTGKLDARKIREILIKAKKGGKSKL
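Biochemical qHTS of compounds, final roughly 60 µM downward over six points, against 10 nM purified firefly luciferase using Km concentrations of substrates (10 uM D-luciferin, 10 uM ATP) in Tris acetate pH 7.5 buffer; luminescence output.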
p53 reactivation – re-activators of mutant p53 | AID 504706 | Potency, µM (doses to about 92.2 µM), inactives show top-dose activity change, positive = activation, most hits filed as activators | H1299 p53-A138V BP100-luciferase reporter, luminescence, 24 h | hit rate 0.063% among 320,000; also: % of control where 0% means no effect; nearly all actives have a fitted effect of over 45% in size
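p53-null H1299 cells stably carrying temperature-sensitive p53-A138V and a BP100-luciferase reporter were pinned with compounds (4-point, 1:5 series) and held 24 hrs at 37 deg C. Luminescence was read 10 min after detection reagent.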
* = called active by the depositor; ? = inconclusive; . = not tested or not shown; [ ] = another dose, or the depositor's remark. Most compounds without a hit are left out; they make up all but 7.4% or so of the library. Calls follow the shape of the dose curve; as a rule, active = well fitted curve in the direction sought with a large enough effect; inconclusive = small, poorly fitted or top-dose-only effect, or another doubt; inactive = no such curve, though single readings can be large; an effect the other way counts as inactive or inconclusive. Potency is read from the fitted curve at half-maximal effect.

SMILES	SMN2 splice enh	NPC1 promoter act	ELG1 genotoxic	Rab9 promoter act	FLuc counter	p53 reactivation
COc1ccc(-c2cc(C(=O)Nc3c(C)n(C)n(-c4ccccc4)c3=O)c3ccccc3n2)cc1	.	-9%	-21%	-1%	15µM*	-2%
CCN(C(=O)c1cccc(NC(=O)c2ccccc2)c1)C1CCCCC1	.	-3%	-1%	-2%	1%	-12%
COc1ccc(-c2cc(C(=O)O)c(C)o2)cc1OC	0.63µM*	?	?	0.32µM*	1.7µM*	-39%
Fc1ccc(-n2[nH]nnc2=S)cc1N1CCCC1	1%	16%	13%	15%	24µM*	7%
CCc1ccc(/C=C2\SC(=S)N(CCC(=O)NCCCN3CCOCC3)C2=O)cc1	.	15%	9%	-14%	6.7µM*	?
CC(C)CCN1C(=O)c2ccc(C(=O)Nc3ccc(O)cc3C(=O)O)cc2C1=O	.	1%	-1%	2%	19µM*	9%
COc1ccc(C(=O)N2CCC3(CC2)CN(c2ccccn2)C3)cc1	-31%	.	.	.	.	.
Cn1c(C(=O)NCc2ccc(F)cc2)cc2c(=O)n(C)c3ccccc3c21	-1%	.	.	.	1%	.
CC(C)(C)c1ccc(/C=C2\Oc3cc(O)ccc3C2=O)cc1	.	15%	0%	0%[1.84 µM]	?	?
c1ccc(Cn2c(-c3ccco3)nc3nc4ccccc4nc32)cc1	16µM*	3.5µM*	?	3.2µM*	2.7µM*	?
CN(CC(=O)O)Cc1c(O)c(Cl)cc(Cl)c1Cl	-14%[9.22 µM]	.	.	.	.	.
O=c1c2ccccc2nnn1CSc1ncnc2ccccc12	?	-2%	-3%	-16%	?	-3%
CCN(CC)S(=O)(=O)c1ccc(OC)c(NC(=O)CSCc2c(C)noc2C)c1	.	.	3%	.	.	0%
CCOc1ccccc1NC(=O)c1ccc2c(Cl)c3c(nc2c1)CCCC3	-2%	.	.	.	2.7µM*	.
CCn1c(SCC(=O)O)nnc1-c1ccccc1OC	.	4.5µM*	23µM*	3.2µM*	13µM*	5%
CC[n+]1c(/C=C/c2ccc(OC(C)=O)c(OC)c2)ccc2ccccc21	.	-23%	?	-13%	19µM*	-3%
CCOC(=O)c1ccc(NC(=O)CN2C(=O)CNC2=O)cc1	-5%	0%	0%	3%	-14%	21%
Nc1nc(N2CCN(C(=O)c3ccco3)CC2)nc2ccccc12	13µM*	27%	13%	?	19µM*	?
Fc1cccc(F)c1-c1nc(-c2ccncc2)no1	.	?	?	2µM*	17µM*	?
COC(=O)c1cccc(NC(=O)c2cnoc2C)c1	5%	18%	9%	?	24µM*	?
O=C(NCCc1nc2ccccc2[nH]1)c1ccc([N+](=O)[O-])cc1	.	2%	1%	1%	-7%	0%
COCc1cc(=O)n2[nH]c(-c3ccco3)cc2n1	.	-6%	3%	0%	-14%	-1%
O=C(c1ccco1)N1CCN(c2nc3ccsc3c(=O)s2)CC1	23%	1%	16%	18%	-17%	5%
CC(C)c1ccc(-c2cc(C(=O)N3N=C(C(F)F)CC3(O)C(F)F)c3ccccc3n2)cc1 (centres undefined)	?	?	?	?	1.5µM*	?
COCC(=O)N1CCc2nc(-c3ccccc3)c3c(c2C1)CO[C@@H](C)C3	7%[9.22 µM]	.	.	.	.	.
SMILES	SMN2 splice enh	NPC1 promoter act	ELG1 genotoxic	Rab9 promoter act	FLuc counter	p53 reactivation
Cc1cccc(NC(=O)CN2C(=O)S/C(=C\c3ccc(-c4cccc(C(=O)O)c4C)o3)C2=O)c1	28%	-2%	0%	6%	19µM*	-1%
CC(=O)Nc1ccc2cc3ccc(NC(C)=O)cc3nc2c1	.	?	?	?	11µM*	8%
CCCc1ccc(OCc2ccc(C(=O)OC)o2)c(OC)c1	?	1.4µM*	10µM*	1.8µM*	15µM*	22%
CN(C)c1ncc2nc(CCc3ccccc3)c(=O)n(C[C@H]3CCCO3)c2n1	-9%	.	.	.	.	.
CC(Oc1ccc2c(-c3ccccc3)cc(=O)oc2c1)C(=O)NC(Cc1c[nH]c2ccc(O)cc12)C(=O)O (centres undefined)	.	0%	-1%	0%	?	8%
Cc1ccc2c(CC(=O)Nc3c(C(=O)c4ccc(F)cc4)oc4ccccc34)coc2c1C	1%	.	.	.	-5%	.
CCC1CCCCN1S(=O)(=O)c1ccc(NC(=O)c2cc(=O)c3c(C)cc(C)cc3o2)cc1 (centres undefined)	2%	.	.	.	2%	.
O=C(Nc1ccc(Cl)c([N+](=O)[O-])c1)c1ccc2c(c1)OCCO2	.	?	?	0.89µM*	6µM*	29%
Oc1ccc(N=Nc2ccc3ccccc3c2)cc1	.	3.5µM*	2.3µM*	?	1.1µM*	11%
Cc1cccc(C(=O)Nc2cccc(NC(=O)c3ccccc3)c2)c1	.	10%	-2%	-3%	17µM*	-6%
Cc1ccc(-n2cc(C(=O)c3ccc(F)cc3)nn2)cc1Cl	7.1µM*	0.5µM*	?	0.5µM*	0.24µM*	?
Cc1ccc(/C=N/NC(=O)Cc2ccc(O)cc2)s1	.	15%	13%	6%	?	5%
COC(=O)[C@@]1(C)[C@H]2C(=O)N(C)C(=O)[C@H]2[C@H]2CN=C(SCc3ccc(C#N)cc3)N21	.	.	-2%	.	.	9%
COc1ccc(NC(=O)CN(C)C(=O)CN2C(=O)C3CCCCC3C2=O)cc1 (centres undefined)	.	-2%	-1%	-4%	-1%	2%
CCOc1ncccc1C(=O)OCC(=O)Nc1c(C)cc(C)cc1C	10%	0%	0%	-4%	-1%	4%
N/C(=N\OC(=O)CCCOc1ccccc1)c1ccncc1	10%	0%	1%	-4%	-2%	4%
COc1ccc(CCNC(=O)c2cc3c(=O)n(C)c4ccccc4c3s2)cc1OC	-2%	.	.	.	-9%	.
COC(=O)c1ccc(C(=O)OC)c(NC(=O)c2c(-c3ccccc3)noc2C)c1	-2%	.	.	.	-6%	.
COc1ccc(-c2csc(NC(=O)COC(=O)c3ccco3)n2)cc1	13µM*	4µM*	?	3.2µM*	?	?
O=C(CSC1=NCCS1)Nc1nc2c(s1)CCCC2	30%	?	8%	?	17µM*	?
CC(C)c1nnc(NC(=O)CSc2nnc(NC(=O)c3c(F)cccc3F)s2)s1	28%	18%	16%	28%	8.5µM*	4%
COc1ccc(/C=N/Nc2ccccc2C(=O)O)cc1Cn1cc([N+](=O)[O-])cn1	.	27%	12%	22%	19µM*	10%
O=C(Nc1ccon1)c1cc2c(s1)CCCC2	6.3µM*	1.4µM*	1.3µM*	1.1µM*	3µM*	?
CC1CCc2nc(NC(=O)CSc3nc4ccccc4o3)sc2C1 (centres undefined)	-81%	?	6.5µM*	?	6.7µM*	?
COc1ccc(CC(=O)Nc2ccc(-c3nnc(-c4ccccc4)o3)cc2)cc1OC	5%	12%	27%	6%	-1%	24%
Cc1nc(CSc2ccc(Cl)cc2)cs1	.	6%	14%	3%	?	30%
O=C(NCc1ccncc1)C1CCN(S(=O)(=O)c2ccc(Cl)c(C(F)(F)F)c2)CC1	.	-3%	0%	0%	1%	-9%
